Laboratory results taken from paper PMC4552634, “A New Set of Chemical Starting Points with Plasmodium falciparum Transmission-Blocking Potential for Antimalarial Drug Discovery” (PLoS ONE, 2015).
About 3,200 (25%) of roughly 13,000 compounds showed an effect of 50% or more. Some of the results follow.

The compounds below were run on P. falciparum stage V gametocytes. Settings: 48 h, 5 µM; inhibitor.
Set-up: BacTiter-Glo ATP luminescence viability of purified stage V gametocytes in 384-well plates, per cent inhibition versus DMSO

Row | SMILES | % Inhibition
1 | O=C(/C=C/c1ccc(Cl)c(Cl)c1)Nc1cccc(CN2CCC(c3c[nH]c4ccccc34)CC2)c1 [TCMDC-139600] | 0.6115%
2 | CCN1CCC(N(Cc2ccc(-c3ccc(C(F)(F)F)cc3)o2)C(=O)Cn2c(CCc3cccc(F)c3F)nc(=O)c3ccccc32)CC1 [TCMDC-141281] | 92.96%
3 | COc1ccc(CCNCc2ccc3nc(N)c(C)cc3c2)cc1 [TCMDC-138098] | 30.17%
4 | N=c1c2c(n(Cc3cccc(Cl)c3)c3c1CCC3)CCCC2 [TCMDC-125614] | 24.77%
5 | CN1CCN(CC(=O)Nc2cccc(-c3cccc(-c4nc5ccc(C(F)(F)F)cc5[nH]4)c3)c2)CC1 [TCMDC-136980] | 78.77%
6 | CCc1ccc(NC(=O)N(CCCn2ccnc2)Cc2csc(-c3ccc(CNCc4ccccc4)cc3)n2)cc1 [TCMDC-141797] | 5.722%
7 | Cc1nnc2sc(-c3cccc(NC(=O)c4ccc(N5CCCCC5)c([N+](=O)[O-])c4)c3)nn12 [TCMDC-125211] | 2.608%
8 | Cc1[nH]c(C)c(-c2ccc(OCCCCSc3ccncc3)cc2)c(=O)c1Br [TCMDC-135256] | 73.89%
9 | CCCCN1CCCC[C@H]1[C@@H](O)c1ccnc2ccc(OCC)cc12 [TCMDC-132037] | -41.99%
10 | Cc1cnc(CNCc2ccc(S(=O)(=O)Nc3ccc(Oc4cccc(Cl)c4)cc3)cc2)cn1 [TCMDC-136202] | -12.09%
11 | O=C(Cn1c(CCc2cccc(F)c2F)nc(=O)c2cccnc21)N(Cc1ccc(-c2ccc(C(F)(F)F)cc2)cc1)C1CCN(C2CCSCC2)CC1 [TCMDC-136559] | 46.52%
12 | Cc1cc(C)c(NC(=O)N2CCCN(CCCCCNC(=O)/C=C/c3ccc(Cl)c(Cl)c3)CC2)c(C)c1 [TCMDC-135753] | 28.16%
13 | CCCCCOc1ccc(C=NNc2nc(-c3ccccc3)cc(=O)[nH]2)cc1 [TCMDC-124237] | 29.87%
14 | COc1cc(Cc2cnc(N)nc2N)c2c(c1OC)OC(C)(C)C=C2 [TCMDC-138038] | -2.785%
15 | CCCC(N)C(=O)NC1CCN(c2c(F)c(N)c3c(=O)c(C(=O)O)cn4c3c2Oc2ccccc2-4)C1 (stereo not drawn) [TCMDC-125701] | 40.26%
16 | Cc1c(CCNC(=O)CCCN2CC(C)CC(C)C2)c2ccccc2n1C (stereo not drawn) [TCMDC-131457] | 10.13%
17 | COc1ccc(CN(C)Cc2ccc(NC(=O)c3cccc4c(=O)c5cccc(C)c5[nH]c34)cc2)cc1OC [TCMDC-131852] | 2.818%
18 | CCCCCCCc1c(C)[nH]c2c(OC)cccc2c1=O [TCMDC-138016] | 17.32%
19 | CCN(CCCNc1nc(=S)[nH]c2cc(OC)c(OC)cc12)c1ccccc1 [TCMDC-124446] | 83.33%
20 | CCOc1cc(C(=O)NCCCN2CCCCC2C)ccc1-c1nc2ccc(Cl)cc2[nH]1 (stereo not drawn) [TCMDC-140915] | 4.733%
21 | O=C(NCCc1ccc(O)cc1)n1c2ccccc2c2ccccc21 [TCMDC-138166] | -0.5781%
22 | CC(CN1CCN(C)CC1)C(=O)Nc1cccc(-c2ccc(-c3nc4ccccc4[nH]3)cc2)c1 (stereo not drawn) [TCMDC-137147] | 83.04%
23 | COc1cc(C(=O)Nc2cccc(-c3cn4ccc(C)cc4n3)c2)cc(OC)c1OC [TCMDC-125384] | 26.29%
24 | COc1ccccc1C1CC(c2ccccc2)=NN1C(=O)c1ccco1 (stereo not drawn) [TCMDC-124921] | 5.682%

Row | SMILES | % Inhibition
25 | COc1cc2nc(NCCn3ccnc3C)nc(NCCc3ccccc3)c2cc1OC [TCMDC-135471] | 66.44%
26 | COc1cc(-c2cc3cc(Cl)c(Cl)cc3[nH]2)ccc1C(=O)NCCC1CCCN1C (stereo not drawn) [TCMDC-141287] | -25.11%
27 | CN(C)Cc1c(O)ccc2[nH]c(-c3cccc(F)c3)nc12 [TCMDC-136535] | -72.73%
28 | OC(c1ccc2ccccc2c1)C1CN(CCc2ccccc2)CCC1(O)c1ccccc1 (stereo not drawn) [TCMDC-131995] | 4.082%
29 | N#Cc1ccc(-c2ccc3nc(N4CCCN(C5CCC5)CC4)ccc3c2)cc1 [TCMDC-136368] | 18.23%
30 | OC1CCCN(Cc2ccc(-c3cccc(-c4nc5ccccc5[nH]4)c3)cc2)C1 (stereo not drawn) [TCMDC-133836] | -1.76%
31 | O=C(C=Cc1ccc(Cl)c(Cl)c1)NC1CCN(CCc2ccccc2)CC1 [TCMDC-134274] | 3.334%
32 | O=C(Nc1cccc(CN2CCCN(Cc3cccnc3)CC2)c1)c1ccc(Cl)c(Cl)c1 [TCMDC-141824] | 12.34%
33 | COc1ccc2ncn(-c3ccc(C(N)=O)c(OCc4ccccc4C(F)(F)F)c3)c2c1 [TCMDC-134428] | 48.51%
34 | COc1ccccc1CNC(=O)c1cc(Br)cc(N2CCN(c3ccncc3)CC2)c1 [TCMDC-135151] | 104.3%
35 | CS(=O)(=O)c1ccc(-n2nc(C(F)(F)F)cc2-c2ccc(C=NOCC(=O)O)o2)cc1 [TCMDC-132015] | -3.43%
36 | CC(CCc1ccc(OCc2ccccc2)cc1)NCC(O)c1ccccc1 (stereo not drawn) [TCMDC-131472] | 8.257%
37 | COc1ccc(Nc2ncc3c(-c4cccc(NC(=O)Cc5cccc(F)c5)c4)c[nH]c3n2)cc1OC [TCMDC-135251] | -27.44%
38 | COc1cc(-c2nc(-c3ccc4c(c3)CCC4=NO)c(-c3ccncc3)[nH]2)ccc1OCCN1CCN(C)CC1 [TCMDC-141256] | -11.77%
39 | CCOc1ccc(Br)cc1/C=C/C(=O)Nc1ccc2c(c1)CCCN(C)C2 [TCMDC-134049] | 5.79%
40 | Cc1cccc(Nc2nccc(NCC(O)c3cccc(C(F)(F)F)c3)n2)c1 (stereo not drawn) [TCMDC-136582] | 10%
41 | CS(=O)(=O)CCNC(=O)c1ccc(-c2cc3c(Nc4ccc5c(cnn5Cc5ccccc5)c4)ncnc3cn2)o1 [TCMDC-138125] | 1.646%
42 | Cc1cc2ccc(-c3cccc(CN)c3)cc2nc1N [TCMDC-137624] | 65.41%
43 | Cc1cc(OCCCN2CCC(NS(=O)(=O)c3ccc(Cl)c(Cl)c3)C2)c2ccccc2n1 (stereo not drawn) [TCMDC-136282] | -6.813%
44 | O=C(NC1CCN(c2ccnc3cc(Cl)ccc23)C1)c1ccc(F)cc1 (stereo not drawn) [TCMDC-133653] | -3.627%
45 | CCCCc1cc(=O)oc2cc(C)cc(OCc3ccccc3F)c12 [TCMDC-125642] | 42.72%
46 | N=c1c2c(n(Cc3ccccc3)c3c1CCC3)CCCC2 [TCMDC-124229] | -1.262%
47 | COc1cccc(CNC[C@@H](O)[C@H](Cc2ccccc2)NC(=O)c2cc(OC(C)C)cc(N3CCCCS3(=O)=O)c2)c1 [TCMDC-134522] | -6.565%
48 | COc1cccc(-c2ccc3c(-c4cccc(NC(C)=O)c4)cnc(N)c3c2)c1 [TCMDC-134562] | 29.05%

Row | SMILES | % Inhibition
49 | CCN(CC)C(=NC(=N)NCCCCCCNC(=N)N=C(Nc1ccc(Cl)cc1)N(CC)CC)Nc1ccc(Cl)cc1 [TCMDC-131807] | 113%
50 | COc1ccc(N2CCN(CCCCNC(=O)c3ccc(NC(=O)c4ccc(Cl)c(Cl)c4)cc3)CC2)c(OC)c1 [TCMDC-138159] | 58.71%
51 | CC(=O)Nc1ccc(S(=O)(=O)N(Cc2cccc(Oc3ccccc3)c2)C2CCN(C/C=C(\C)CCC=C(C)C)CC2)cc1 [TCMDC-139619] | 47.01%
52 | COc1cc(CNC(=S)NN=C(C)c2ccccn2)cc(OC)c1OC [TCMDC-137900] | 55.54%
53 | CCCCNC[C@@H](O)[C@H](Cc1ccccc1)NC(=O)c1cc(NCC)cc(N2CCCCS2(=O)=O)c1 [TCMDC-135177] | 4.465%
54 | CC(C)(C)c1ccc(CN2CCCCC(NC(=O)c3cc(-c4ccccc4F)cs3)C2)cc1 (stereo not drawn) [TCMDC-134465] | 82.77%
55 | CCCCCCOc1ccc(N2C(N)=NC(N)=NC2(C)C)cc1 [TCMDC-137369] | 25.73%
56 | CS(=O)(=O)N1CC2(CCN(CCC(NC(=O)NCc3ccccc3Cl)c3ccc(Cl)c(Cl)c3)CC2)c2ccccc21 (stereo not drawn) [TCMDC-141768] | 10.44%
57 | COc1ccc2nc3cc(Cl)ccc3c(NCCN(C)C)c2c1 [TCMDC-139093] | 54.53%
58 | NC(=O)c1cccc(Nc2nccc(Nc3ccc(Oc4cccc(Cl)c4)c(Cl)c3)n2)c1 [TCMDC-138593] | -22.97%
59 | CC(=O)N(C)c1cccc(C(=O)Nc2ccc(-c3cccc(-c4nc5ccc(C(F)(F)F)cc5[nH]4)c3)cc2)c1 [TCMDC-137070] | -32.74%
60 | O=C(Nc1ccc(Cl)c(Cl)c1)N1CCc2cc3nccc(N4CCN5CCC[C@H]5C4)c3cc21 [TCMDC-140055] | 49.62%
61 | COc1ccc(S(=O)(=O)N2CCC3(CC2)OCC(=O)NC3c2ccc(Cl)c(Cl)c2)cc1 (stereo not drawn) [TCMDC-133797] | 8.685%
62 | CSc1nc2nc(C)c(Cc3cccc(F)c3)c(C)n2n1 [TCMDC-123765] | 1.864%
63 | CC(=O)N(Cc1ccccc1-c1cccc(CNCCc2ccccc2)c1)C1CCN(Cc2ccccc2)CC1 [TCMDC-140524] | 45.75%
64 | CCCN(C(=O)c1ccccc1C)c1nnc(-c2cccc(C)c2)s1 [TCMDC-124387] | 20.16%
65 | O=C(O)C(F)(F)F.c1cncc(CCNCc2cccc(-c3ccc(-c4nc5ccccc5[nH]4)s3)c2)c1 [TCMDC-132877] | -12.84%
66 | COc1cccc2cc(C(=O)N[C@@H](CC(C)C)C(=O)N[C@H](C=NN(C)C(=O)OC(C)(C)C)Cc3ccccc3)oc12 [TCMDC-136133] | 30.7%
67 | Oc1cccc(CNCCCN(Cc2ccccc2)c2ccccc2)c1 [TCMDC-137875] | 12.29%
68 | NC(=O)c1ccc(C(=O)Nc2cccc(-c3csc(-c4nc5ccccc5[nH]4)c3)c2)cc1 [TCMDC-132400] | -14.2%
69 | O=C(Nc1cccc(C(F)(F)F)c1)Nc1cc(F)c(F)cc1Cl [TCMDC-123779] | 32.47%
70 | CC(=O)Nc1ccc(OCCCCN(Cc2ccccc2C(F)(F)F)c2ccc(C#N)c(C(F)(F)F)c2)c(Cl)c1 [TCMDC-132787] | 69.01%
71 | C[C@H](Cc1ccc(OCCCCCCOc2ccc(C[C@@H](C)N[C@H](C)c3ccccc3)cc2)cc1)NC[C@H](O)c1cccc(Cl)c1 [TCMDC-131564] | 103.4%
72 | COc1ccccc1C(=O)N1CCN(Cc2cccs2)CC1 [TCMDC-139297] | 0.2209%
